Measured values as given in ChEMBL document CHEMBL4513216, “Probing the Open Global Health Chemical Diversity Library for Multistage-Active Starting Points for Next-Generation Antimalarials” (ACS Infect Dis, 2020).
Among all 68,000 compounds or so, about 2,700 (4%) showed an effect of 50% or more. The entries come from a sample that favours strong results as a whole.

system: Plasmodium berghei; assay: Screen against P. berghei liver stage (PbLuc), transformed with Luciferase, at 2uM; assay type: functional, HepG2; conditions: tested at 2 uM

Compared with `CC1(C)CN(CCC(=O)NCc2cccc(Cl)c2)CC[C@]1(C)O`, `CC(C)(C)C(=O)NCCNCc1ccc(Cl)c2cccnc12` is higher in INHIBITION: -70.63% for the first, -53.16% for the second.

Going from `CN(C)c1nccc(C2CCCN(C(=O)CO)C2)n1` (configuration not stated) to `CC(C)c1cc(NC2CCCN(C(=O)c3cccs3)C2)ncn1` (configuration not stated), the INHIBITION falls from 1.13% to -13.8%.

Going from `CCn1c(Cn2cncn2)nnc1C1CCN(CC2[C@H]3CNC[C@@H]23)CC1` (some centres not stated) to `CCn1cc(NC(=O)C2CCN(Cc3noc(C4CC4)n3)CC2)cn1`, the INHIBITION rises from -11.68% to 66.2%.

First: CC(C)CN1C(=O)CC[C@H]2CN(Cc3ncc[nH]3)CC[C@H]21
Second: COCCCN1C(=O)CC[C@H]2CN(Cc3ncc[nH]3)CC[C@H]21
The INHIBITION of the first is lower: 20.74% for the first, 50.59% for the second.

Compared with `CSCCCN1C(=O)CC[C@H]2CN(Cc3ncc[nH]3)CC[C@H]21`, `O=C(NCCCn1cccn1)C1CCC(=O)N(Cc2ccccc2F)C1` (configuration not stated) is lower in INHIBITION: 27.5% for the first, 12% for the second.

Compared with `CC1(C)COCCN1C(=O)CCc1nc(-c2ccccn2)no1`, `O=C(CCn1c(C(F)(F)F)cc2cccnc21)N1CCOCC1` is higher in INHIBITION: -4.89% for the first, 48.65% for the second.

Going from `CN(C)CC(=O)N1Cc2nc(C(=O)N3CCCN(C)CC3)oc2C1` to `CN(C)CC(=O)N1CCCC2(CCC(=O)N(CCc3c[nH]cn3)C2)C1` (configuration not stated), the INHIBITION rises from 13.25% to 38.93%.

First: COc1ncnc2c1CCN(c1cc(C(F)(F)F)ncn1)CC2
Second: CCOc1ncnc2c1CCN(c1cc(C(F)(F)F)ncn1)CC2
The INHIBITION of the first is higher: 52.08% for the first, -17.38% for the second.

Compared with `CC(C)Oc1ncnc2c1CCN(c1cc(C(F)(F)F)ncn1)CC2`, `CC(C)c1nc(C2CCCN2Cc2nccn2CC(F)(F)F)no1` (configuration not stated) is lower in INHIBITION: 20.86% for the first, -20.05% for the second.

Compared with `CCOCC1CN(Cc2cnn(C)c2)Cc2c1cnn2CC` (configuration not stated), `COCC1CN(CC2CC2)Cc2nn(CC3CC3)cc21` (configuration not stated) is higher in INHIBITION: -8.04% for the first, 11.34% for the second.

First: O=C(c1ccco1)N1CCCC2(CCN(c3nncs3)C2)C1 (configuration not stated)
Second: Cc1occc1C(=O)N1CCC2(CCC(=O)N(CC(N)=O)C2)CC1
The INHIBITION of the first is lower: -56.25% for the first, -26.32% for the second.

Compared with `Cc1ncc2c(n1)CN(Cc1nnc(-c3ccccc3)o1)CC2`, `Cc1ccc(CN2CCc3onc(C(=O)Nc4cccnc4)c3C2)o1` is higher in INHIBITION: 33.5% for the first, 34.37% for the second.

Compared with `O=C(NCC1Cn2nnc(-c3ccncc3)c2CO1)c1ccsc1` (configuration not stated), `O=C(NCCc1cc2nc(-c3ccncc3)ccn2n1)C1CCOCC1` is lower in INHIBITION: 31.96% for the first, 9.9% for the second.

First: O=C(Nc1ccccc1)N1CCN(Cc2noc(C3CC3)n2)CC1
Second: Cc1ccccc1NC(=O)N1CCN(Cc2noc(C3CC3)n2)CC1
The INHIBITION of the first is lower: 31.7% for the first, 71.93% for the second.

Compared with `CCc1noc(CN2CCC(C(=O)Nc3cnn(CC)c3)CC2)n1`, `CCn1cc(NC(=O)C2CCN(Cc3noc(C(C)C)n3)CC2)cn1` is lower in INHIBITION: 49.9% for the first, -8.7% for the second.

Going from `O=C(Nc1ccccc1F)N1CCN(Cc2noc(C3CC3)n2)CC1` to `CN(C)C(C(=O)N1CCC(N2CCSCC2)CC1)c1ccccc1F` (configuration not stated), the INHIBITION falls from 11.1% to 4.18%.

Compared with `CC1(C)CC(C(=O)N2CCC3(CCC(=O)N(C4CC4)C3)CC2)CCO1` (configuration not stated), `CN1CCc2[nH]nc(C(=O)N3CCCC4(CN(C)C(=O)O4)C3)c2C1` (configuration not stated) is higher in INHIBITION: -29.52% for the first, -15.16% for the second.

Going from `COCC(=O)N[C@H]1C[C@@H](Cc2cc(CN3CCOCC3)on2)C1(C)C` to `CCc1cc(C(=O)N[C@H]2CN(CCS(C)(=O)=O)C[C@@H]2C2CC2)[nH]n1`, the INHIBITION falls from 19.39% to -90.7%.

Compared with `CCCS(=O)(=O)N[C@H]1CN(c2ncccc2C(N)=O)C[C@@H]1C(C)C`, `Cc1occc1C(=O)N1CCc2c(CNS(C)(=O)=O)cncc2C1` is higher in INHIBITION: -50.23% for the first, -15.09% for the second.

Going from `Cc1nc(C)c(C(=O)N2CCc3nnc(C4CCCCN4C)n3CC2)s1` (configuration not stated) to `CC(C)c1cc(NC2CCN(C(=O)N3CCCC3)CC2)ncn1`, the INHIBITION rises from 26.44% to 52.98%.

Going from `COc1ccc(CNC(Cc2ccsc2)c2ncccc2C)cc1OC` (configuration not stated) to `Cc1cccc(CN(Cc2ccccn2)Cc2ncc(C(C)(C)C)o2)c1`, the INHIBITION rises from -31.69% to 43.44%.

First: CCCN1CCC(c2nc3ccc(NCc4cccnc4)cn3n2)CC1
Second: CCCN1CCC(c2nc3ccc(NCc4ccccc4)cn3n2)CC1
The INHIBITION of the first is lower: 1.42% for the first, 54.65% for the second.

Going from `CC(=O)N1CCC(c2nc3ccc(-c4ccnn4C)cn3n2)CC1` to `CC(C)N1CCC(c2nc3ccc(-c4ccnn4C)cn3n2)CC1`, the INHIBITION rises from 25.31% to 51.94%.

First: CN1CCC(c2nc3ccc(-c4ccccc4)cn3n2)CC1
Second: CCCN1CCC(c2nc3ccc(-c4ccccc4)cn3n2)CC1
The INHIBITION of the first is higher: 54.56% for the first, 13.16% for the second.

First: CCCN1CCC(c2nc3ccc(C)cn3n2)CC1
Second: CN1CCC(c2nc3ccc(-c4cccc(F)c4)cn3n2)CC1
The INHIBITION of the first is lower: 20.01% for the first, 20.41% for the second.

First: Cn1nccc1-c1ccc2nc(C3CCNCC3)nn2c1
Second: CN(Cc1ccc(-n2cccn2)cc1)c1nc(N)nc2c1CCNCC2
The INHIBITION of the first is higher: 39.51% for the first, 18.01% for the second.

Going from `Cc1noc(C)c1-c1cnc(CC2CCN(C(=O)c3cc[nH]n3)C2)cn1` (configuration not stated) to `CN(C)C(=O)N1CCc2onc(C(=O)Nc3cccnc3)c2C1`, the INHIBITION rises from -26.24% to 67.19%.

Going from `CCC(C)c1csc(NC(=O)Cc2csc(-c3nnc[nH]3)n2)n1` (configuration not stated) to `COc1coc(C(=O)Nc2nc(C)cs2)cc1=O`, the INHIBITION rises from -5.58% to -1.29%.

Going from `Cc1nc2c(c(N(C)Cc3ccccc3-n3cccn3)n1)CCNCC2` to `CN(Cc1ccccc1-n1cccn1)c1nc(N)nc2c1CCNCC2`, the INHIBITION rises from -19.21% to 5.86%.

Going from `Cc1nc2c(c(N(C)CC3Cc4ccccc4CN3C)n1)CCNCC2` (configuration not stated) to `CN(CC1Cc2ccccc2CN1C)c1nc(N)nc2c1CCNCC2` (configuration not stated), the INHIBITION falls from 57.75% to 52.98%.

First: Cc1nc2c(c(NCC3Cc4ccccc4CN3C)n1)CCNCC2 (configuration not stated)
Second: Cn1cnc2c1CCN(CC(=O)N(Cc1ccccc1F)C1CC1)C2
The INHIBITION of the first is higher: 43.44% for the first, 18.99% for the second.

Going from `Cc1nc(N)cc(C2CCN2CCC(N)=O)n1` (configuration not stated) to `CCc1n[nH]c(C(=O)N2CCCC3(CN(C)C(=O)O3)C2)c1C` (configuration not stated), the INHIBITION rises from 11.32% to 51.9%.

First: Cc1ncsc1CN1C[C@@H]2CCCO[C@@H]2[C@H](N(C)C(C)C)C1
Second: CCc1cnc(N2CCCOC(CN3CCCC3)C2)nc1 (configuration not stated)
The INHIBITION of the first is higher: -10.13% for the first, -30.18% for the second.

First: CS(=O)(=O)Cc1ccc(C(=O)N2CCCC(n3cncn3)C2)o1 (configuration not stated)
Second: CC(C(=O)Nc1ccc(N2CCOCC2)nc1)n1cncn1 (configuration not stated)
The INHIBITION of the first is lower: 12.7% for the first, 43.32% for the second.

First: O=C(c1nc2sccn2c1-c1ncc[nH]1)N1CCCCC1
Second: O=C(N1CCCC1)N1CCC(Nc2ccncn2)CC1
The INHIBITION of the first is lower: -1.65% for the first, 39.44% for the second.

First: CCN(Cc1cccc(Cl)c1)Cc1ncc(C(C)(C)C)o1
Second: CCN(Cc1ncc(C(C)(C)C)o1)Cc1ccccc1C
The INHIBITION of the first is higher: 81.59% for the first, -47.18% for the second.

Going from `OC1(CNc2ccc(Br)cn2)CCOCC1` to `Cc1cccc(-c2ccc(C(=O)NCC3CCCOC3)c(=O)[nH]2)c1` (configuration not stated), the INHIBITION rises from -58.79% to -9.49%.

Compared with `OC(CNCCn1cccn1)c1cccc(Br)c1` (configuration not stated), `O=C(Cn1cccn1)N(CCO)CCSc1ccc(Cl)cc1` is higher in INHIBITION: -69.91% for the first, -5.53% for the second.

First: CC(C)NC(=O)N1CCc2onc(C(=O)Nc3cccnc3)c2C1
Second: CC(C)NC(=O)N1CCc2onc(C(=O)NCCN(C)C)c2C1
The INHIBITION of the first is lower: 18.87% for the first, 42.62% for the second.

Compared with `CN(C)CCNC(=O)c1noc2c1CN(C(=O)N(C)C)CC2`, `CC(C)C(=O)N1CCc2onc(C(=O)NCCN(C)C)c2C1` is lower in INHIBITION: 59.76% for the first, 11.37% for the second.

First: CCc1ccc(C(=O)O)cc1S(=O)(=O)N(C)c1cccc(C)c1
Second: Cc1cccc(-c2ccc(C(=O)NCC3CCCO3)c(=O)[nH]2)c1 (configuration not stated)
The INHIBITION of the first is lower: -2.2% for the first, 57.77% for the second.

Compared with `CN(Cc1ccccc1)C(=O)c1nc(S(C)(=O)=O)n2ccccc12`, `COCC(=O)N1CCN(S(=O)(=O)c2ccccc2)[C@H]2CS(=O)(=O)C[C@H]21` is higher in INHIBITION: 3.9% for the first, 15.75% for the second.

First: O=C(O)c1nnn(-c2ccc(OC(F)(F)F)cc2)c1-c1ccncc1
Second: O=C(Cc1ccncc1)N(CCO)CCSc1ccc(Cl)cc1
The INHIBITION of the first is lower: 3.22% for the first, 47.2% for the second.

Going from `CC(Nc1ccc2c(c1)CCC2)c1nc(C2CC2)no1` (configuration not stated) to `CC(NCC(=O)Nc1ccc(N2CCCCCC2)cc1)c1cccs1` (configuration not stated), the INHIBITION rises from 6.47% to 23.68%.

Compared with `Cc1ccc2oc(=O)n(CC(=O)N3CCC4(CC3)CN(C)C(=O)O4)c2c1`, `Cc1nc[nH]c1C(=O)N1CCCC2(CN(C)C(=O)O2)C1` (configuration not stated) is higher in INHIBITION: -55.13% for the first, 1.06% for the second.

Going from `COc1c(CNCc2ccc(C(=O)N(C)C(C)C)cc2)c(C)nn1C` to `Cc1cccc(-c2ccc(C(=O)NCC3CCOC3)c(=O)[nH]2)c1` (configuration not stated), the INHIBITION rises from 4.55% to 17.39%.

Compared with `O=C(Cn1ccnc1)N(CCO)CCSc1ccc(Cl)cc1`, `CC(C)CC(NC(=O)CSc1ccc(F)c(Cl)c1)C(=O)O` (configuration not stated) is lower in INHIBITION: 56.21% for the first, 14.54% for the second.

First: COCC(=O)N1CCN(C(=O)Cc2cccs2)[C@H]2CS(=O)(=O)C[C@H]21
Second: COCC(=O)N1CCN(S(=O)(=O)c2cccs2)[C@H]2CS(=O)(=O)C[C@H]21
The INHIBITION of the first is higher: 54.47% for the first, 18.77% for the second.

Going from `CN1C(=O)CCCC12CCCN(C(=O)c1cc(F)cc(F)c1)C2` (configuration not stated) to `Cc1nc2ncc3c(=O)n(C)ccc3n2n1`, the INHIBITION falls from 12.83% to -42.16%.

First: Cn1ccnc1CN1CCOC(Cn2cccn2)C1 (configuration not stated)
Second: Cc1ccc(CN2C[C@@H](OCc3ccccn3)[C@H]3COC[C@H]32)o1
The INHIBITION of the first is higher: 7.01% for the first, -4.92% for the second.

Going from `CC(C)CC(NC(=O)Nc1ccc(F)c(Cl)c1)C(=O)O` (configuration not stated) to `CC(C)C[C@H](NC(=O)Nc1ccc(F)c(Cl)c1)C(=O)O`, the INHIBITION falls from 56.54% to -9.89%.
